Screens: PubChem BioAssay, National Center for Advancing Translational Sciences (NCATS)
Shown are actives, neighbours in structure and some others; about 8.7% of the full set was active somewhere.
Pf growth 48h – P. falciparum growth inhibition at 48 hours (one generation) | P. falciparum luciferase growth in erythrocytes, 48 h | Potency, µM (highest dose often 28.7 µM), for the others: at the top dose activity change, negative = inhibition, hits mostly inhibitors | hit rate 5.9% among 310,000 | AID 504832
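Growth was read as firefly luciferase luminescence after a 48 h, 37 C, 5% CO2 exposure of compounds to reporter-bearing P. falciparum cultures (0.1% parasitemia, 2% hematocrit final) in Albumax-supplemented RPMI 1640.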
AMA1-RON2 inh – AMA1-RON2 (P. falciparum) interaction inhibition. AlphaScreen AMA1-biotinylated RON2 peptide binding. Potency, µM (top dose mostly 58.2 µM), inactives show at the highest dose activity change, negative = inhibition, hits mostly inhibitors. hit rate 0.2% among 360,000;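 also: 0% = vehicle wells and -100% = peptide control; nearly all actives have a fitted effect of over 45% in size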
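AMA1 (3D7) with his tag at 25 nM final met compounds first, then biotinylated RON2 peptide at 25 nM; detection used donor plus acceptor beads, 10 µg/mL apiece, read by AlphaScreen after 30 min at room temperature.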
VACV Venus inh – vaccinia inhibition (Venus reporter). Vaccinia virus Venus reporter expression, fluorescence. Potency, µM (titrated, usually from 36.5 µM), for the others: top-dose activity change, negative = inhibition, actives largely listed as inhibitors. hit rate 0.46% among 330,000. AID 720580; calls by dose curve; tested in A549 cells; also: nearly all actives have a fitted effect of over 30% in size
VACV mCherry inh – inhibitors of vaccinia virus infection (mCherry reporter signal); Vaccinia virus mCherry reporter infection, fluorescence; Potency, µM (doses to about 36.5 µM), inactives show at the top dose activity change, negative = inhibition, usual class: inhibitors; hit rate 0.63% among 310,000; AID 720579; calls by dose curve; tested in A549 cells; also: nearly all actives have a fitted effect of over 35% in size
Pf growth 96h – P. falciparum growth inhibition at 96 hour, primary screen for plastid delayed-death inhibitors | P. falciparum luciferase reporter growth, 96 h | Potency, µM (doses to about 28.7 µM), for inactives: at the highest dose activity change, negative = inhibition, actives largely listed as inhibitors | hit rate 6.9% among 320,000 | AID 504834
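Plates of compound plus infected erythrocytes (2% hematocrit, 0.05% parasitemia final) incubate 96 hours, 37 C, 5% CO2. Detection reagent added; reduced luminescence from the parasites' luciferase reporter flags inhibition.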
The depositor's hits bear a star; i = inactive; ? = inconclusive; · = no result shown; [ ] = dose if it differs, or a comment. Unless noted, calls follow the shape of the dose curve; as a rule, active = well fitted curve in the direction sought with a large enough effect; inconclusive = small, poorly fitted or top-dose-only effect, or another doubt; inactive = no such curve, though single readings can be large; an effect the other way counts as inactive or inconclusive. Unless noted, % is scaled to controls: 0 for no effect and ±100 for the full control effect; potency is read from the fitted curve at half-maximal effect.

SMILES	Pf growth 48h	AMA1-RON2 inh	VACV Venus inh	VACV mCherry inh	Pf growth 96h
Cc1c(Cl)cccc1-n1nc(C)c2c(C(=O)NCc3ccccc3)cc(C3CC3)nc21	·	·	-11%	-14%	·
Cc1ccc(Cl)cc1NC(=S)N(Cc1cccnc1)Cc1ccccc1Cl	13µM*	14%	-10%	-13%	20%
CCCS(=O)(=O)N1CCC(C(=O)NCCN(C)Cc2ccccc2)CC1	18%	3%	-22%	·	15µM*
CCOc1ccc(NC(=O)Cn2c(=O)n(CC(=O)NCCc3ccccc3)c(=O)c3sccc32)cc1	·	·	-9%	-12%	·
COC(=O)c1ccc(CSc2ccc3nnc(-c4ccccn4)n3n2)o1	?	-2%	-4%	-11%	10µM*
CCOC(=O)C1=C(C)Nc2sc(C(=O)c3ccc(OC)cc3)c(N)c2C1c1ccc(C(=O)OC)cc1 (centres undefined)	7.4µM*	0%	-10%	-18%	5.9µM*
COC(=O)c1ccc(CNC(=O)CNc2cc(C(F)(F)F)ccc2N2CCOCC2)cc1	·	-13%	-11%	·	8.3µM*
CC(C)(C)NCC(O)COc1ccccc1C(=O)CCc1ccccc1 (centres undefined)	·	0%	?	?	?
Cc1cc(C)c(C)c(S(=O)(=O)N2CCN(c3ncnc4ccccc34)CC2)c1C	12µM*	-1%	·	·	?
CN(C)CCN(C(=O)c1cccc2ccccc12)c1nc2cc3c(cc2s1)OCO3	9.3µM*	-29%	-28%	-12%	?
CCN(CC)S(=O)(=O)c1ccc(OC)c(NC(=O)c2cccc(C)c2[N+](=O)[O-])c1	-1%	4%	·	·	-5%
COc1ccc(-c2c3c(=O)n(C)c(=O)n(C)c3cn2-c2cccc(N)c2)cc1	·	·	-24%	-29%	·
CSc1ncc(C(=O)Nc2ccc(C)c(Cl)c2)c(-c2ccccc2)n1	·	·	-10%	-11%	·
CNCc1c(OCc2ccccc2)ccc2ccccc12	?	7%	-11%	-25%	?
CNC(=S)N(Cc1ccc(OC)cc1)C1CC(=O)N(c2ccc(Cl)cc2)C1=O (centres undefined)	?	?	-24%	-15%	0.93µM*
COc1ccc2c(c1)CCc1cnc(-n3ncc(C(=O)NCCCc4ccncc4)c3C)nc1-2	·	·	-23%	?	·
CCCNC(=O)COc1coc(CN2CCN(c3cccc(Cl)c3)CC2)cc1=O	-16%	-1%	-19%	-7%	10µM*
CCN(CC(=O)Nc1ccc(C)c(S(=O)(=O)N2CCOCC2)c1)Cc1ccccc1	12µM*	10%	-19%	-2%	?
Cc1c(Cl)c([N+](=O)[O-])nn1CC(=O)N1CCN(C23CC4CC(CC(C4)C2)C3)CC1	12µM*	0%	-14%	?	2%
CC1N=C2c3ccccc3N=C(SCC(=O)NCc3ccc(Cl)cc3)N2C1=O (centres undefined)	·	·	-4%	-14%	·
Cc1cc(NC(=O)c2cc(C3CC3)on2)n(-c2ccccc2)n1	13%	8%	0%	-18%	2.6µM*
CCCCOc1ccc(S(=O)(=O)Nc2ccc(-c3ccc(N4CCC(C)CC4)nn3)cc2)cc1	·	·	-13%	-20%	·
COc1cccc(CCNc2ncnc3sc(C(=O)N4CCN(C)CC4)c(C)c23)c1	·	·	-13%	-11%	·
CC(C)CN(C)Cc1c(C(=O)N2CCc3ccccc3C2)nc2ccc(Cl)cn12	7.4µM*	-22%	-14%	-2%	?
CC(C)CCn1c(=O)c2sccc2n2c(CCCC(=O)NC(C)C)nnc12	·	·	-10%	-17%	·
SMILES	Pf growth 48h	AMA1-RON2 inh	VACV Venus inh	VACV mCherry inh	Pf growth 96h
CCCC[C@@H]1C[C@H]1[C@@H](NC(=O)c1cccs1)c1ccc(C(F)(F)F)cc1	·	7%	-3%	?	·
Cc1cc(N2CCN(C)CC2)nc2ccc(NC(=S)N3CCN(c4ccc(Cl)cc4)CC3)cc12	13µM*	-10%	-14%	?	82%
Nc1nc(NCC2CCCO2)nc(Nc2ccc(Cl)cc2)c1[N+](=O)[O-] (centres undefined)	?	-11%	-9%	-5%	?
Cc1ccc(N(C(=O)Cc2cccs2)C(C(=O)NC2CCCC2)c2ccncc2)cc1 (centres undefined)	?	8%	·	·	0.93µM*
COc1ccc(N2CCN(Cc3cc4c(cc3Br)OCCO4)CC2)cc1	0%	13µM*	-7%	-7%	?
O=C(C1CC1)N1CCN(c2ccnc3cc(Cl)ccc23)CC1	-13%	-3%	-5%	i	7.4µM*
CC(=O)Nc1ccc(N2S(=O)(=O)c3ccccc3S2(=O)=O)cc1	-16%	2%	?	·	12µM*
CN(C)c1ccc(/C=C/c2ccnc3ccc(Cl)cc23)cc1	·	·	6%	37%	·
CCOc1ccc(C2c3[nH]c4ccccc4c3CCN2C(=O)Cc2cccc(OCC)c2OCC)cc1 (centres undefined)	·	·	-21%	-24%	·
CCCS(=O)(=O)Nc1cccc(-c2cn3ccc(C)cc3n2)c1	·	·	-28%	?	·
CCCc1nn2c(=O)cc(COC(=O)CNC(=O)COc3ccc(C)cc3)nc2s1	·	·	-5%	4%	·
O=C(CNC(=O)c1ccccc1)NCCCSc1ccccc1	·	20%	-15%	i	·
COc1cccc(/C=N/NC(N)=S)c1OCc1ccccc1Cl	?	72%	?	?	?
CC(C)c1c(C(=O)NCCN2CCOCC2)cnn1-c1nccc(-c2ccco2)n1	·	·	0%	-3%	·
O=[N+]([O-])c1cccc2cnccc12	·	43%	-9%	?	·
Cc1cc(C)c(NC(=O)C2=CCN(S(=O)(=O)c3ccc(F)cc3)CC2)c(C)c1	5%	0%	-13%	7%	?
CC(=O)Nc1c(-c2ccccc2)nc2ccc(Cl)cn12	·	2%	·	·	·
O=C1CN(C(=O)c2ccc(S(=O)(=O)N3CCCC3)cc2)C(c2ccccc2)c2cc(Br)ccc2N1 (centres undefined)	·	·	-13%	-16%	·
C/C(=N\NC1=NCCN1)c1ccccc1	-30%	-18%	-11%	-5%	?
